MBNL1 CUG block: MBNL1-poly(CUG) RNA binding inhibition; TR-FRET MBNL1-His/biotin-(CUG)12 binding, 665/545 ratio; Potency, µM (doses to about 57.5 µM), for inactives: at the top dose activity change, negative = inhibition, actives largely listed as inhibitors; 280,000 compounds, 0.036% hits; AID 2675; active means well fitted inhibition curve with a large enough effect in the signal ratio, with a control signal flat, not every such curve was filed as active; inconclusive means small, poorly fitted or top-dose-only effect, or effect the other way, or a change in a side signal; inactive means no such curve, though single readings can be large or run the other way; the % refers to the signal ratio; further: on the % scale 0 is the no-effect control and ±100 the full control effect
Target sequence (Q9NR56 whole entry, looked up): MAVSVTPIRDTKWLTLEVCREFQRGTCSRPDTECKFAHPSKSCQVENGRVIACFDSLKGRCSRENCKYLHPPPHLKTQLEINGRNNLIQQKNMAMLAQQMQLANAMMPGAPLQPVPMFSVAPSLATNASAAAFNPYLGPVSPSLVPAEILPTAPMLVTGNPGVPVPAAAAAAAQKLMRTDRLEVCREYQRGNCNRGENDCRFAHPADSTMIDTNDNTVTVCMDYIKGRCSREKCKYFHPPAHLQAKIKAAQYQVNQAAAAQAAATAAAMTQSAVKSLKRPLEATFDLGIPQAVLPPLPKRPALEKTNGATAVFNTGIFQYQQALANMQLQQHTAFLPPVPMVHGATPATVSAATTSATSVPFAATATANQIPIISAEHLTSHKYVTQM
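Compound titration spanned 92 nM–58 uM against the MBNL1-His/biotin-(CUG)12 complex. After 60 min at room temperature with 5 nM streptavidin-XL665 and 0.055 ng/ul terbium anti-His, ratiometric 665/545 nm emission (Ex 340 nm) normalized to controls.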
aSyn rescue: inhibitors of alpha-synuclein toxicity in yeast. Yeast expressing alpha-synuclein, growth rescue, BacTiter-Glo, 24 h. Potency, µM (top dose mostly 46.1 µM), without a hit: top-dose growth rescue (activation), most hits filed as activators. 370,000 compounds, 0.14% hits. AID 652106; further: % of control where 0% means no effect; nearly all actives have a fitted effect of over 65% in size
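Readout is rescue of growth in alpha-synuclein-expressing yeast, so inhibitors of toxicity appear as activators. Growth after 24 hr at 30 deg C in galactose medium is quantified by luminescence.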
FUS suppressor: suppressors of FUS proteinopathy in yeast; S. cerevisiae FUS-expressing, growth rescue, OD600, 24 h; Potency, µM (titrated, usually from 76.6 µM), actives largely listed as activators; 390,000 compounds, 0.24% hits; AID 1347120;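 further: plate controls were DMSO vehicle for no effect and reference control for full effect; nearly all actives have a fitted effect of over 55% in size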
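Cultures pregrown in 2.5% raffinose medium are shifted to minimal medium containing 2% galactose to express toxic FUS. Compounds are tested at several concentrations. After 24hr at 30C, growth is quantified at 600 nm absorbance.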
Abeta rescue: A-beta toxicity reversal in yeast | yeast expressing A-beta42, growth rescue, OD600, 48 h; response scale: 0% DMSO, 100% iron-clioquinol control | Potency, µM (titrated, usually from 46.1 µM), most hits filed as activators | 410,000 compounds, 0.063% hits; further: nearly all actives have a fitted effect of over 55% in size
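Growth rescue measured by 600 nm absorbance after 48 h yeast culture at 30 C with compound. Values normalized between DMSO and an equimolar ferric chloride plus clioquinol control.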
TDP43 rescue: rescues yeast growth from TDP-43 toxicity; TDP-43 expressing yeast growth rescue, BacTiter-Glo, 24 h; Potency, µM (highest dose often 46.1 µM), without a hit: at the highest dose growth rescue (activation), hits mostly activators; 410,000 compounds, 1.8% hits; further: % of control where 0% means no effect; nearly all actives have a fitted effect of over 50% in size
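In this qHTS, compounds that restore growth of yeast expressing TDP-43 appear as activators. Cells (OD600=0.02, galactose medium, raffinose-pregrown) are incubated with compound 24 hr at 30 deg C and growth is quantified by BacTiter-Glo.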
GRP78 ERSR act: inducers of ER stress response in human glioma cells; U87-MG GRP78 promoter luciferase reporter, 16 h; Potency, µM, inactives show top-dose activation, most hits filed as activators; 420,000 compounds, 0.02% hits; AID 602332; further: series mostly up to about 76 µM; % of control where 0% means no effect; nearly all actives have a fitted effect of over 35% in size
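ERSR induction read as luciferase luminescence (Bright-Glo, 10 min at room temperature) in stably transfected human U87-MG glioma cells exposed to compounds for 16 h, using GRP78 as sensor.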
* hit, by the source's call; [ ] = dose if it differs, or a comment. Only some compounds are listed: those with a hit (about 2% of all), similar ones and a draw of the others. Unless noted, the call rests on the fitted dose curve; in most records, active means well fitted curve in the direction sought with a large enough effect; inconclusive means small, poorly fitted or top-dose-only effect, or another doubt; inactive means no such curve, though single readings can be large; an effect the other way counts as inactive or inconclusive. Potency means the concentration at half of the fitted maximal effect.

Screening CC(C)c1c(C(=O)N(C)Cc2cccc3ncccc23)cnn1-c1nccc(-c2ccccc2F)n1 returned GRP78 ERSR act -5%.
Screening CC(Cc1cccs1)NC(=O)Nc1ccccc1 (configuration not stated) returned MBNL1 CUG block -5%, aSyn rescue -10%, FUS suppressor inactive, Abeta rescue inactive, TDP43 rescue -9% and GRP78 ERSR act 7%.
For COc1ccc(/C(N)=N/OC(=O)Cc2cccs2)cc1 the results were MBNL1 CUG block -2%, aSyn rescue -20%, FUS suppressor inactive, Abeta rescue inactive, TDP43 rescue inconclusive and GRP78 ERSR act 3%.
Screening OCc1ccc(N=Nc2ccccc2)cc1 returned aSyn rescue 2%, FUS suppressor inactive, Abeta rescue inactive, TDP43 rescue inconclusive and GRP78 ERSR act 0%.
O=C(Nc1cccc(NC(=O)c2c(F)cccc2F)n1)c1c(F)cccc1F was read as MBNL1 CUG block -18%, aSyn rescue -21%, FUS suppressor inactive, Abeta rescue inactive, TDP43 rescue 0% and GRP78 ERSR act -4%.
Screening COc1cccc(CN2CCN(C(=O)c3oc4c(F)cccc4c3C)CC2=O)c1 returned MBNL1 CUG block 2%, aSyn rescue 1%, FUS suppressor inactive, Abeta rescue inactive, TDP43 rescue 20µM* and GRP78 ERSR act 1%.
`O=C(CSc1nnc(-c2ccccc2)n1-c1ccc(Cl)cc1)Nc1ccccc1-c1ccccc1` gave FUS suppressor 8.9µM*.
Screening CC(C)CN1C(=O)C[C@@]2(C(=O)N(C)c3ccc(NC(=O)c4cc(F)ccc4F)cc32)C1c1ccccc1 (some centres not stated) returned FUS suppressor inactive.
For COc1ccc(OC)c(-c2cc(C(=O)N3CCOCC3)no2)c1 the results were MBNL1 CUG block 0%, aSyn rescue 1%, FUS suppressor inactive, Abeta rescue inactive, TDP43 rescue 16% and GRP78 ERSR act 1%.
For O=C(c1ccc2c(c1)N(Cc1ccc(Cl)cc1)C(=O)c1ccccc1S2(=O)=O)N1CCCC1 the results were FUS suppressor 32µM*, Abeta rescue inactive, TDP43 rescue 7% and GRP78 ERSR act 0%.
For COc1ccc(C(=O)OCCN2C(=O)c3ccccc3C2=O)cc1 the results were MBNL1 CUG block 10%, aSyn rescue inconclusive, FUS suppressor inactive, Abeta rescue inactive, TDP43 rescue 2% and GRP78 ERSR act 1%.
For O=C(CSc1nccn1Cc1ccc(F)cc1)Nc1nc2ccccc2s1 the results were aSyn rescue 20µM*, FUS suppressor inactive, Abeta rescue inconclusive, TDP43 rescue inconclusive and GRP78 ERSR act 3%.
Screening Cn1c(-c2ccccc2)cc2c3no[n+]([O-])c3ccc21 returned MBNL1 CUG block 5%, aSyn rescue 11%, FUS suppressor inactive, Abeta rescue inactive, TDP43 rescue 3.5µM* and GRP78 ERSR act 11%.
Screening COC(=O)[C@@H]1CCCN1C(=O)c1cc(NC(=O)c2ccccc2)cc2ncn(C3CCCC3)c12 returned GRP78 ERSR act -3%.
For c1ccc(-n2nnnc2-c2cccc3ccccc23)cc1 the results were aSyn rescue 5%, Abeta rescue inactive, TDP43 rescue 14µM* and GRP78 ERSR act -3%.
`O=[N+]([O-])c1cccc(S(=O)(=O)NCC2CC3CCC2C3)c1` (configuration not stated) gave MBNL1 CUG block inconclusive, aSyn rescue 15%, FUS suppressor inactive, Abeta rescue inactive, TDP43 rescue 11µM* and GRP78 ERSR act -2%.
CCOc1cc(S(=O)(=O)NC2CCCCC2)ccc1F was read as MBNL1 CUG block 2%, aSyn rescue 5%, FUS suppressor inactive, Abeta rescue inactive, TDP43 rescue inconclusive and GRP78 ERSR act -3%.
`COc1ccccc1N1CCN(C(=O)COc2cccc3ccccc23)CC1` gave MBNL1 CUG block 2%, aSyn rescue inconclusive, FUS suppressor inconclusive, Abeta rescue inactive, TDP43 rescue 35µM* and GRP78 ERSR act -2%.
O=C(NC1CC1c1ccccc1)N1CCC(c2nc3ccc(Cl)cc3[nH]2)CC1 (configuration not stated) was read as FUS suppressor inactive.
CCC[C@@H](/C=C/C(=O)OC(C)(C)C)Sc1ccc(C(C)(C)C)cc1 was read as FUS suppressor inactive.
For O=C(COCc1cc(-c2ccc3c(c2)OCO3)on1)NCc1ccccc1Cl the results were FUS suppressor inactive, Abeta rescue inactive, TDP43 rescue 28µM* and GRP78 ERSR act -2%.
Screening CCCC(=O)c1ccc(N2CCN(C(=O)c3ccccc3Br)CC2)c(F)c1 returned MBNL1 CUG block inconclusive, aSyn rescue 0%, FUS suppressor inactive, Abeta rescue inactive, TDP43 rescue 22µM* and GRP78 ERSR act -5%.
For COC(=O)c1ccc(S(=O)(=O)N2CCC(NC(=O)Cc3ccccc3)CC2)cc1 the results were FUS suppressor inactive.
For S=c1nc(-c2cc(Cl)ccc2Cl)[nH][nH]1 the results were aSyn rescue -2%, FUS suppressor inactive, Abeta rescue 18µM*, TDP43 rescue inconclusive and GRP78 ERSR act -1%.
CC(C)C1C(=O)N(Cc2cn(CCC3OCCO3)nn2)CCS(=O)(=O)N1Cc1ccc(-c2ccccc2)cc1 (configuration not stated) was read as aSyn rescue 0%, FUS suppressor inconclusive, Abeta rescue inactive, TDP43 rescue inconclusive and GRP78 ERSR act -3%.
`CC1(Cc2ccccc2OC(F)(F)F)C(=O)Nc2ccc(OC(F)(F)F)cc21` (configuration not stated) gave aSyn rescue 2%, FUS suppressor inactive, Abeta rescue inactive, TDP43 rescue -55% and GRP78 ERSR act -9%.
Cc1ccc(S(=O)(=O)N2CCN(c3nc(-n4c(=O)[nH]c5ccccc54)nc4ccccc34)CC2)cc1 was read as aSyn rescue 0%.
`Cc1nc(-c2ccccc2)sc1C(=O)Nc1ccccc1F` gave MBNL1 CUG block 4%, aSyn rescue 0%, FUS suppressor inactive, Abeta rescue inactive, TDP43 rescue 13µM* and GRP78 ERSR act 3%.
Screening Cc1cc(C)c2c(CC(=O)O)coc2c1 returned MBNL1 CUG block -2%, aSyn rescue 22%, FUS suppressor inactive, Abeta rescue inactive, TDP43 rescue 13µM* and GRP78 ERSR act -4%.
For CCOc1cc(S(=O)(=O)NC2CCCC2)ccc1Cl the results were MBNL1 CUG block inconclusive, aSyn rescue 0%, FUS suppressor inactive, Abeta rescue inactive, TDP43 rescue 20µM* and GRP78 ERSR act -3%.

From PubChem BioAssay
